Data on 40 sequences can be found in the supplement of paper PMC6555819.

This assay relates to VDR:RXRa (NR concentration 270 nM, RXRa partner concentration 90 nM). Put plainly: PBM binding z-score (relative to random genomic background probes); higher = stronger binding; sequences stand for … in GC…GCGATTGACAGCGTAGAATGAAGG
The method, then: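 Protein-binding microarray (Agilent 4x180K custom design, double-stranded 60-nt probes: 5' GC cap, 34-nt variable region, 24-nt constant primer region; full probe sequence given). Purified or IVT nuclear receptor:RXRα heterodimers (3:1 NR:RXRα, mostly 270:90 nM) or homodimers were incubated for 1 h in PBS with 2% milk and no ligand, then detected with Alexa488 antibodies. Fluorescence from o1-orientation probes (~5 replicates averaged) was converted to z-scores against 500 random hg19 background probes. Variable regions are seed direct-repeat (DR0–DR5) sites, all their single-nucleotide variants and half-site ablations.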
Sequence ATCGAAAGGTCGTGACGTGAGTATACAGAAAGGC had a PBM binding z-score of 3.03.

Regarding CGTCCAAGGTCAACGCTAGGTCAGTGAAAGCATT, the PBM binding z-score was found to be 5.09.

For CATACCGGGTCAGCTAGGCCAGAGTAGGGACGGC, the PBM binding z-score was 2.57.

The sequence CTCGAAAGGTCGGTTGAGGTGACTATACGGATAA gave a PBM binding z-score of 2.77.

As to CCGAGTAGGTTACGAGGGTGCATTCAGTGCGAAT, the PBM binding z-score amounted to 4.73.

In turn, CTCTGTAGGTTAAGGGGGTCATTCAGTTTGAAAG had a PBM binding z-score of 7.66.

In the case of CGAACTAGGTCACCAGAACAGTGAAGAGGTTGGA, the PBM binding z-score was found to be 1.86.

Sequence GATACAGGGTCAAGGCCAGAGTACGCGTATTGAT showed a PBM binding z-score of 4.28.

Regarding CCTTACGGGTCGCTGACAGGTTATAGCATTTGGA, the PBM binding z-score was 0.961.

As for GGAACTAGGGCAAAGTTGATAGCATCTGTCGACG, the PBM binding z-score is -0.0768.

ATACGTAGGTTAGGGTCATTCAGAAAGTAGGGAA: the PBM binding z-score came out at 4.37.

CCTTACGGGTCACTCCAGGTTCTAGCATCGGAGT: the PBM binding z-score is 3.59.

AGAATGAGGTTATACGTAGGTCAGGGAAGAAAGT: the PBM binding z-score stood at 3.34.

Take CGAACTAGGTCACTAGGACAGTGAAGAGGTTGGA: the PBM binding z-score was 1.18.

As to CCGAGTAAGTTACGAGGGGGCATTCAGTGCGAAT, the PBM binding z-score was 3.83.

Regarding CTATGTAGGTTAAGGGGGGCATTCAGTTTGAAAG, the PBM binding z-score amounted to 6.21.

CCTACTGGGCCATTCAGAGGTTATTGATCATATG showed a PBM binding z-score of 0.462.

Take TGAATGAGGTTAAAGGTCAGGGAACGTGGCGTCG: the PBM binding z-score stood at 5.85.

Turning to TAGCCTAGGTCATGGGCCAGTTTACCACGCGAAC, the PBM binding z-score was 2.61.

In turn, AATACAGGGTCACTTGGCCAGAGTAGGTACGAAT registered a PBM binding z-score of 4.36.

Turning to CGACCTAGGTCACCAGGACAGTGAAGAGGTTGGA, the PBM binding z-score worked out at 2.68.

For the sequence CGAACTAGGTCAAAGGCCAGTGAAAGGCGACGTA, the PBM binding z-score was found to be 1.74.

CCTACTGGGCCACGAAAGGTGATTGATTCAGTGA yielded a PBM binding z-score of -0.281.

As to GATAAAGGGTCAGCTAGAGGCCAGAGTATGGAAA, the PBM binding z-score was 3.73.

AGTCAAAGTTCAGGACGAGGTAAAGTAAAGCACG registered a PBM binding z-score of 3.01.

CCTACTGGGCCAAAAAGGCCATTGATGCCGATAA: the PBM binding z-score stood at 0.326.

Sequence CCTACTGGGGCACGAAAGGTCATTGATTCAGTGA registered a PBM binding z-score of 4.61.

In the case of ATATGTAGGTTACATCCGGGTCATTCTGGCTATG, the PBM binding z-score came out at 3.69.

CTATGTAGGTTAAGGGGGTTATTCAGTTTGAAAG had a PBM binding z-score of 5.71.

For CCTGCTCGGTCAATGGTCAGCTAAAGCAGCTCGC, the PBM binding z-score was -0.375.

Turning to CCGAGTAGGTTACGAGGGGGCATCCAGTGCGAAT, the PBM binding z-score is 4.75.

As for TAGCCTAGGTCATGCGGGTCAGTATAGTGTCGGC, the PBM binding z-score was 5.81.

ATCGAAAGGTGGACGAGGTGAGTATACACCGTTT displayed a PBM binding z-score of 0.85.

CTCGAAAGGTCGAGCTCAGGTGAGTATACCAAAC yielded a PBM binding z-score of 2.71.

The sequence ATATCTAGGTTAGGGTCATTCAGAAAGTAGGGAA yielded a PBM binding z-score of 4.41.

CCTACTGGGCCATGAAAGGTCATTGATTCAGTGA had a PBM binding z-score of 3.82.

For CCCGCTAGGTCATGGTCAGCTAATCTACAGTATG, the PBM binding z-score is 1.69.

Consider CCATGTAGGTTAAGGGGGTCATTCAGTTTGAAAG, for which the PBM binding z-score amounted to 7.41.

On to CGAACTAGGTCAAATGACAGTGAAAGGCGACGTA, for which the PBM binding z-score turned out to be 1.63.

For TCGAGTAGGTTACGGGGGTATTCAGGGATGAAGA, the PBM binding z-score turned out to be 2.64.
